# The sample as a whole holds a higher share of hits than the screen did.
# ALOX12 inh: inhibitors of human 12S-lipoxygenase ALOX12. AID 1671190. Potency, µM (series often up to 108 µM), for inactives: at the highest dose activity change, negative = inhibition, hits mostly inhibitors. 1.1% of 580,000 active. P18054. purified 12hLO, xylenol orange hydroperoxide absorbance; note: potency is the fitted concentration of half-maximal effect
# Target sequence (P18054 whole entry, looked up): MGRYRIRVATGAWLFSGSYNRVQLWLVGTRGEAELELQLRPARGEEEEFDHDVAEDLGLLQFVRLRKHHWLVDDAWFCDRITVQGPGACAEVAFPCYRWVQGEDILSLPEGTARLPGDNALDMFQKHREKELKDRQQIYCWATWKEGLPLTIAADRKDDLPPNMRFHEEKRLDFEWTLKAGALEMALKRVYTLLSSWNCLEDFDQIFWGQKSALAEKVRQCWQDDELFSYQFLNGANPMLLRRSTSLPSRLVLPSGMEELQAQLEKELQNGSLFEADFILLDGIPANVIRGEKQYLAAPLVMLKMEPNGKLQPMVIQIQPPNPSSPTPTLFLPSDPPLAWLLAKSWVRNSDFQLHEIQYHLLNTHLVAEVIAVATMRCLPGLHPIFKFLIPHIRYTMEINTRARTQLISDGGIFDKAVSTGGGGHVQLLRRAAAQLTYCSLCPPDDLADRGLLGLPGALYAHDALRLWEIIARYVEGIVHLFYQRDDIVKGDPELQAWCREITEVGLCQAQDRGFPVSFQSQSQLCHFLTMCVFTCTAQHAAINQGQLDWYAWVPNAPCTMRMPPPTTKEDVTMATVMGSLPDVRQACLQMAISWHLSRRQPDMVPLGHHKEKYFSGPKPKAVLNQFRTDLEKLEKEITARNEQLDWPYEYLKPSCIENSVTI
#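 Purified human 12hLO at 150 nM in 25 mM Hepes, 0.01% Triton X-100, pH 7.0, preincubated 15 min at room temperature with compound. Reaction started with 40 uM arachidonic acid, 30 min at room temperature. Hydroperoxide measured by Fe-xylenol orange, 573/405 nm absorbance ratio.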
# HT1080 IDH1KD tx: kills HT-1080 cells with IDH1 knockdown | Potency, µM (titrated, usually from 46.1 µM), inactives show top-dose activity, negative = toxicity, most hits filed as cytotoxic | 2% of 360,000 active | HT-1080 IDH1 knockdown viability, ATP luminescence, 48 h;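 note: potency is the fitted concentration of half-maximal effect; 0% = DMSO wells and -100% = cell-free medium wells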
#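 In this qHTS, HT-1080 cells depleted of IDH1 are exposed for 48 h at 37 °C to compound titrations. Toxicity is scored from CellTiter-Glo luminescence, with DMSO as full viability and medium alone as none.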
# TDP1 cell noCPT: qHTS for Inhibitors of human tyrosyl-DNA phosphodiesterase 1 (TDP1): qHTS in cells in absence of CPT. DT40 Tdp1-/- hTDP1 cells, no CPT, ATP luminescence, 48 h. Potency, µM (series often up to 46.2 µM), inactives show top-dose activity change, negative = growth inhibition, most hits filed as inhibitors. 15% of 420,000 active. AID 686978, 2013; note: potency is the fitted concentration of half-maximal effect; nearly all actives have a fitted effect of over 55% in size
#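 Camptothecin absent (DMSO only). Human TDP1-complemented DT40 knockout cells, 400 cells/well, 37 °C for minimum 48 hr; ATP measured via CellTiter-Glo, 30 min dark incubation, luminescence.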
# IL-1B inflam inh: inhibitors of inflammasome signaling (IL-1 beta secretion). THP-1 LPS/ATP IL-1B secretion, AlphaLISA, 16 h; hits give low values. activity change, % at 57.5 µM. 4.7% of 360,000 active. AID 743279; in the data active = activity change below about -50%; inconclusive = mostly about -30% to -49%
#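 THP-1 cells pretreated 1 hr with compounds (up to 57.5 uM final), then stimulated with LPS (250 ng/mL final) plus ATP (1.25 mM final); secreted IL-1B measured by AlphaLISA after 16 hr, decreased signal indicating inhibition.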
# HT1080-NT tox: kills 2HG-producing HT-1080-NT fibrosarcoma cells. 1.6% of 360,000 active. Potency, µM (titrated, usually from 46.1 µM), for the others: at the highest dose activity, negative = less viability, usual class: cytotoxic. HT-1080-NT fibrosarcoma viability, CellTiter-Glo ATP luminescence, 48 h;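 note: NT is the 2HG producing partner of a matched IDH1 knockdown line; potency is the fitted concentration of half-maximal effect; 0% = DMSO-treated cells and -100% = media-only wells without cells; nearly all actives have a fitted effect of over 55% in size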
#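 Toxicity toward the 2HG-producing NT line was scored as %Activity, normalised to DMSO and no-cell wells, from CellTiter-Glo luminescence after 48 hours' treatment.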
# TDP1 cell CPT: DT40-hTDP1 cell growth loss with CPT; chicken DT40 Tdp1-/-;hTDP1 cells + 20 nM CPT, ATP luminescence, 48 h; Potency, µM (doses to about 46.2 µM), for inactives: at the top dose activity change, negative = growth inhibition, usual class: inhibitors; 12% of 420,000 active; AID 686979; note: potency is the fitted concentration of half-maximal effect; nearly all actives have a fitted effect of over 55% in size
#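 Cell growth measured by CellTiter-Glo luminescence after a minimum 48 h, 37 C compound exposure with 20 nM CPT in Tdp1-knockout DT40 cells stably expressing hTDP1, seeded 400/well; qHTS titration format.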
# The depositor's hits bear a star; ? = inconclusive; . = not tested or not shown; [ ] = another dose, or the depositor's remark. Unless noted, calls come from the whole dose curve; as a rule, active = well fitted curve in the direction sought with a large enough effect; inconclusive = small, poorly fitted or top-dose-only effect, or another doubt; inactive = no such curve, though single readings can be large; an effect the other way counts as inactive or inconclusive. Unless noted, % is set by controls: 0 for no effect and ±100 for the full control effect.
SMILES,ALOX12 inh,HT1080 IDH1KD tx,TDP1 cell noCPT,IL-1B inflam inh,HT1080-NT tox,TDP1 cell CPT
Cc1onc(-c2ccccc2)c1C(=O)N1CCN(S(=O)(=O)c2ccc(Cl)cc2)CC1,?,0.0%,-25.9%,34.9,11.0%,-21.9%
Cc1ccc(NC(=O)C2CCN(c3ncnc4sc(C)c(C)c34)CC2)cc1S(=O)(=O)N(C)C,-16.9%,-18.9%,9.2µM*,-9.8,-6.5%,13µM*
CC1=C/C(=N\NC(=O)c2ccc(N)cc2)CC1,52.5%,.,.,.,.,.
COc1ccc(NS(=O)(=O)c2cc(C)ccc2NC(=O)c2cc(C)oc2C)cc1,?,0.92µM*,0.581µM*,55.4,0.581µM*,0.92µM*
Cc1cc(OC2CN(Cc3ccnn3C)C2)ccc1F,132.1%[176 µM],.,.,.,.,.
Cc1cc(C)c2c(N)c(C(=O)Nc3ccccc3Br)sc2n1,1.0%,-13.2%,-17.0%,-2.8,-0.9%,-29.0%
O=C1NCCCCCCN(Cc2ccncc2)[C@@H]2CN(S(=O)(=O)Cc3cccc(F)c3)CC[C@H]12,8.3%,.,.,.,.,.
COc1ccc(-c2coc3cc(OCC(=O)NCCC4=CCCCC4)ccc3c2=O)cc1OC,-23.1%,.,.,.,.,.
Cc1cccc2sc(NC(=O)C3c4ccccc4Oc4ccccc43)nc12,-16.3%,?,?,-4.5,-24.6%[9.24 µM],11.6µM*
Cc1cc(-c2cc(C(=O)NCc3ccccc3)on2)nc(S(C)(=O)=O)n1,0.3%,?,5.8µM*,-102.7*,?,7.31µM*
CCC(c1nnnn1C1CCCC1)N(Cc1cccs1)Cc1cc2cc(C)ccc2[nH]c1=O (stereo unspecified),?,0.0%,20.6µM*,-53.9*,6.4%,18.4µM*
O=C(CN1CCN(S(=O)(=O)N2CCCCC2)CC1)Nc1cc(Cl)cc(Cl)c1,5.6%,-14.9%,?,-65.4*,-6.1%,-25.3%
CCc1ccc(NC(=S)NCc2ccccc2)cc1,245.5%,12.0%,14.1%,20.9,8.8%,1.9%
COc1ccc(Cc2c(-c3ccccc3)nc3ccc(Cl)cn23)c(C)c1,?,1.6%,?,41.5,-2.8%,?
Oc1cccc2ccc(/C=C/c3c(F)cccc3Cl)nc12,-21.8%,?,?,16.6,-11.4%,?
CC(NCc1ccc(-c2ccccc2)cc1)C(O)c1ccccc1 (stereo unspecified),?,14.6µM*,18.4µM*,-95.8*,?,?
O=C(Cc1ccc([N+](=O)[O-])cc1)Oc1ccccc1,-5.3%,14.2%,-1.2%,6.8,3.5%,7.5%
CCOC(=O)c1nc2ccccc2c(=O)[nH]1,22.9%,1.0%,-2.2%,-15.0,13.3%,-9.2%
CCCCc1nnc(NC(=O)C2CCN(c3ncnc4sc(C)c(C)c34)CC2)s1,-22.3%,7.1%,?,30.5,-7.3%,?
COc1ccc(OC)c(NC(=O)C2CCCN(S(=O)(=O)c3c(C)nn(C)c3C)C2)c1 (stereo unspecified),-0.7%,7.1%,20.6µM*,-11.5,2.4%,?
Cc1ccc(C2=Nc3ccc(Cl)cc3OC2)cc1,21.7µM*,.,.,.,.,.
Oc1ccc2c(c1)Oc1ncn3nc(COc4ccccc4)nc3c1C2c1cccnc1 (stereo unspecified),0.9%,.,.,.,.,.
COc1cc2oc3ccccc3c(=O)c2cc1OC,0.2%,-0.3%,?,-50.6*,-24.0%,?
O=C(c1ccc([N+](=O)[O-])cc1)N1CCSC1c1ccc(Cl)cc1 (stereo unspecified),-8.6%,12.4%,-22.3%,3.3,10.7%,0.0%
CCCCCNC(=O)c1cn(CC)c2cc(N3CCN(C)CC3)c(F)cc2c1=O,-13.7%,?,?,-84.9*,16.4µM*,-2.0%
SMILES,ALOX12 inh,HT1080 IDH1KD tx,TDP1 cell noCPT,IL-1B inflam inh,HT1080-NT tox,TDP1 cell CPT
CC1(C)CC(=O)C(C(C#Cc2ccccc2)C2=C(O)CC(C)(C)CC2=O)=C(O)C1,?,?,9.2µM*,-99.5*,?,6.51µM*
CC(C)c1nc(N2CCN(C(=O)C(=O)N3CCCC3)CC2)c(C#N)c2c1CCCC2,12.3%,.,.,.,.,.
O=C(NNS(=O)(=O)c1ccc([N+](=O)[O-])cc1)c1cnn(-c2ccccc2)c1-n1cccc1,?,6.0%,0.461µM*,6.4,2.7%,0.461µM*
COc1ccc(/C=C/c2nc(S(=O)(=O)c3ccccc3)c(NCCCN(C)C)o2)cc1OC,15.1%,-16.4%,-3.0%,-15.1,-8.7%,-6.6%
Cc1ccc(Nc2c(-c3c[nH]c4ccccc34)nc3cc(C)ccn23)cc1,?,.,23.1µM*,.,.,23.1µM*
CC(=O)N/N=C/c1c(C)[nH]n(-c2ccccc2)c1=O,-23.8%,-20.6%,?,-0.3,-17.5%,-16.3%
CCCCCCOC(=O)c1ccccc1,3.1%[176 µM],.,.,.,.,.
CSc1nnc2c(n1)OC(c1cc3c(cc1Br)OCO3)N(C(C)=O)c1ccccc1-2 (stereo unspecified),-14.9%,.,.,.,.,.
CCc1c(C)nc2ncnn2c1NCCc1ccc(Cl)cc1,-6.5%,-14.3%,9.2µM*,-19.5,-29.3%,16.4µM*
CCN1c2cc(C(=O)NC3CCCCCC3)ccc2C(=O)N2CCCCCC21 (stereo unspecified),-7.1%,.,.,.,.,.
COc1ccc(-c2cc3c(=O)n(CCNC(=O)c4ccc(OC)nc4)ccn3n2)cc1,36.8%,.,.,.,.,.
CCN1C(=O)[C@H]2[C@@H](c3ccc(-c4ccc(OC)cc4)c(OC)c3)N[C@@](Cc3ccccc3)(C(=O)OC)[C@H]2C1=O,?,2.4%,?,-15.6,10.0%,?
COc1cc(Cl)c(C)cc1NC(=O)Cn1cccc1-c1nc(-c2ccc(F)cc2)no1,7.4%,.,.,.,.,.
O=C(COc1ccc(Cl)cc1)Nc1ccc2nc(SCC(=O)N3CCOCC3)sc2c1,-9.3%,.,14.6µM*,.,.,?
CCOc1ccc(C2CC(=O)Nc3c2c(=O)nc(SCc2ccccc2C)n3C)cc1OC (stereo unspecified),5.0%,.,5.8µM*,.,.,9.2µM*
CC(C)OC(=O)CCCCCN1C(=O)CSC1=S,0.0%,14.0%,-9.3%,-55.6*,8.4%,-4.1%
C=C1CCC[C@]2(C)C[C@H]3OC(=O)C(CNC(C)CC)[C@H]3CC12 (stereo partly specified),-24.1%,?,?,-96.2*,?,?
Cc1ccc(NC(=S)N2CCSC2c2cccs2)cc1 (stereo unspecified),-14.8%,13.8%,-22.7%,-82.4*,-1.0%,?
CC1CCN(C(=O)c2c(NC(=O)c3ccccc3F)sc3c2CCC(C(C)(C)C)C3)CC1 (stereo unspecified),-24.1%,.,3.0%,.,.,-7.5%
CC(=O)Oc1ccc(C(=O)Nc2cccc(C(=O)c3cccc(NC(=O)c4ccc(OC(C)=O)cc4)c3)c2)cc1,-28.1%,?,23.1µM*,11.1,?,?
Brc1ccc(Nc2nc(-c3cccnc3)cs2)cc1,?,-25.5%,-17.0%,51.0,-18.2%,6.9%
CCCCCCCCCOC(=O)C[n+]1csc(CCO)c1C,0.0%,0.4%,10.3µM*,-18.9,4.3%,?
O=C(NC(c1ccc(-c2ccccc2)cc1)c1cnccn1)C1CCN(CCN2C(=O)c3ccccc3C2=O)CC1 (stereo unspecified),10.3%,-9.4%,23.1µM*,-1.4,-3.5%,23.1µM*
CCn1c2ccccc2c2cc(/C=C(/C#N)C(N)=S)ccc21,?,-16.4%,16.4µM*,7.8,-17.0%,?
O=[N+]([O-])c1ccccc1CSc1ccccn1,?,21.3%,1.8%,-63.0*,7.8%,-10.6%
